The values below come from PubChem BioAssay.

SMILES strings stand for the structures. Calls of active or inactive are those of the source.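 The calls were made as follows, unless noted: active = visually confirmed hit in the image check and inhibition above 20%; inconclusive = visually confirmed hit but inhibition not above 20%; inactive = no visual hit in the image check.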

As a reminder, the inhibition is the drop in the measured response relative to a control, in per cent.

A short description of assay [1]: reduction of polyQ htt aggregates in cells – imaging, exon1htt(103Q)mCFP cells, high-content imaging, primary screen (AID 483;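 active = visual image review flags a hit and inhibition of aggregation exceeds 20%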;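 also: compound exposure lasted 3 days before fixation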;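 as to nuclei count: percent of the per-plate median nuclei count of sample wells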). The settings on record: exon1htt(103Q)mCFP cell line, aggregate imaging, at 2 µM; inhibition of aggregation: stronger effect = higher value; nuclei count: measured here: cell count, toxicity.
Assay [2] can be described thus: endothelial E-selectin expression blockers – imaging, HUVEC, immunofluorescence, MLSMR starter and 10KST1 sets, primary screen (AID 487).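 As to inhibition: signal is fraction of cell area covered by stained E-selectin grains.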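 As to nuclei count: 100% = median nuclei count of all wells on the same plate.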 The settings on record: HUVEC TNFalpha-induced E-selectin immunofluorescence imaging, at 2 µM; inhibition: stronger effect = higher value; nuclei count: measured here: cell number, toxicity.
Assay [3] can be described thus: Primary imaging screen for DUSP6 inhibitors that restore phospho-Erk in transfected HeLa cells, chemical complementation (AID 609;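 active = compounds giving at least 50% inhibition in the cell-based MKP-3 phosphatase rescue imaging test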;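 as to inhibition: phospho-Erk level distribution per well compared with pooled transfected vehicle control wells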). The settings on record: HeLa MKP-3 transfected, phospho-Erk imaging KS statistic, at 10 µM, cells stimulated with TPA for 15 min.
Assay [4] deals with Dual specificity protein phosphatase 6 (Homo sapiens) (UniProt Q16828). The assay is described as above. The settings on record: HeLa MKP-3 transfected, phospho-Erk imaging KS statistic; at 10 µM; stronger effect = higher value; cells stimulated with TPA for 15 min.
In assay [5] the target is Voltage-gated potassium channel subunit beta-2 (Rattus norvegicus) (UniProt P62483). As to the kind of experiment: inhibitors of rat Kvbeta2 reductase activity – biochemical, NADPH fluorescence, primary screen (AID 622;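 active = fluorescence slope higher than the sample average by over 3 SD, cut at about -0.22 in these data, passing the limit was not always enough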;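 also: slope of raw intensity against log time taken from 70 to 1610 s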). The settings on record: recombinant KvBeta, 4-cyanobenzaldehyde reduction, at 10 µM, stronger effect = higher value.
Assay [6] has the same target. As to the kind of experiment: enhancers of rat Kvbeta2 NADPH turnover – biochemical, NADPH fluorescence, primary screen (AID 623;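 active = NADPH fluorescence slope more negative than the mean of all samples by about 3 SD, 99.7% confidence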;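 also: fluorescence intensity change per second fitted from 20 to 320 s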). The settings on record: Recombinant KvBeta, NADPH fluorescence decrease slope, 10 min; at 10 µM; stronger effect = lower value.
Assay [7] deals with Alpha-2C adrenergic receptor (Homo sapiens) (UniProt P18825). As to the kind of experiment: compounds altering alpha2C-coupled GIRK flux – cell-based, HEK293 alpha2C/GIRK1/2, thallium flux, primary screen (AID 624;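 active = fluorescence slope after compound addition differing from the mean of all screened samples at 99.7% confidence, in either direction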;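 also: slope of fluorescence ratio to pre-addition baseline per second over 15 to 24 s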). The settings on record: thallium flux BTC fluorescence, at 10 µM, actives lie on both sides.
The nature of assay [8]: loss of swimming-algae plug formation – whole organism, Chlamydomonas reinhardtii, WT vs cilia-less mutant, absorbance, 96-well, primary screen (AID 463189;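 active = inhibition at or above 50% relative to wild type and mutant plate controls; inactive = inhibition below 50%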;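 also: 0% = wild type cc124 cells in DMSO and 100% = ciliumless bld1 mutant cells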). The settings on record: Chlamydomonas reinhardtii gravitaxis, OD600 absorbance, 2 days; at 10 µM; stronger effect = higher value.
The nature of assay [9]: blockers of RIG-like receptor reporter activation – cell-based, Sendai virus stimulus, luciferase, 10K MLSCN set, TLR/RLR signaling modifier project, primary screen (AID 602276;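 active = inhibition at or above 50% at 10 µM; inactive = inhibition below 50%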;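 also: firefly luciferase from ISG56 promoter only with Renilla not read in this screen; 0% = Sendai virus plus DMSO and 100% = medium plus DMSO without virus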). The settings on record: HEK293 RL24 IRF3 luciferase reporter, at 10 µM, stronger effect = higher value.
The nature of assay [10]: TLR3 IRF3 reporter activation blockers – cell-based, poly I:C stimulus, luciferase, 10K MLSCN set, primary screen (AID 602277;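 active = inhibition of the reporter signal at or above 50%; inactive = inhibition below 50%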). The settings on record: HEK293-TLR3 RL24 IRF3 luciferase reporter, at 10 µM, stronger effect = higher value. (In a reporter assay the amount or activity of a reporter protein is the signal.)
A short description of assay [11]: inhibitors of larval lipid processing in zebrafish, primary screen, whole organism, PED6 fluorescence, gall bladder and intestine (AID 686;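 active = a full or partial loss of lipid-probe fluorescence in the fish gall bladder, intestine or both, judged by eye; inactive = no fluorescence loss, or compound toxic to the fish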;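 also: larvae 5 to 7 days old with five fish per well; signal comes from phospholipase A2 cleavage of quenched PED6 carried via bile; overnight exposure to compound and PED6 before scoring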). The settings on record: Zebrafish larvae PED6 lipid processing, fluorescence scoring; screened at 20 µM (by protocol).
In assay [12] the target is Muscarinic acetylcholine receptor M4 (Homo sapiens) (UniProt P08173). Put plainly: M4-linked GIRK flux change, two-sided – cell-based, HEK293 M4/GIRK, thallium flux, BTC-AM, M4 allosteric agonist project, primary screen (AID 625;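 active = fluorescence slope after compound addition differing from the mean of all tested samples at 99.7% confidence, mostly higher but some lower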;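 also: thallium influx through GIRK channels coupled to M4 in HEK293 cells with BTC-AM dye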). The settings on record: at 10 µM, actives lie on both sides.
[13] abbreviates: measured here: cell density z-score.
Where [14] appears, read: measured here: nuclear c-Myc green intensity z-score.
[15] abbreviates: measured here: nuclear pErk red intensity z-score, stronger effect = higher value.

Dual specificity protein phosphatase 6 (Homo sapiens), sequence (Q16828 whole entry, looked up): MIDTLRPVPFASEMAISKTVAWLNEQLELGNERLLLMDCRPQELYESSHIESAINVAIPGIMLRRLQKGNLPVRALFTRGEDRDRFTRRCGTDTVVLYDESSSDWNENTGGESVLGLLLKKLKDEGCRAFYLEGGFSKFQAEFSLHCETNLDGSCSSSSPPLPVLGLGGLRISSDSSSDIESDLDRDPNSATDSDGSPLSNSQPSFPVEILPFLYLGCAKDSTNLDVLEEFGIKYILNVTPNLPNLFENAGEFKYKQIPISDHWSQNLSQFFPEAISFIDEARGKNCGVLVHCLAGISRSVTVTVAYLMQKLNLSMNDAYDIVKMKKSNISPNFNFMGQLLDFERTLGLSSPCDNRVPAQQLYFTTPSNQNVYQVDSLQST
Muscarinic acetylcholine receptor M4 (Homo sapiens), sequence (P08173 whole entry, looked up): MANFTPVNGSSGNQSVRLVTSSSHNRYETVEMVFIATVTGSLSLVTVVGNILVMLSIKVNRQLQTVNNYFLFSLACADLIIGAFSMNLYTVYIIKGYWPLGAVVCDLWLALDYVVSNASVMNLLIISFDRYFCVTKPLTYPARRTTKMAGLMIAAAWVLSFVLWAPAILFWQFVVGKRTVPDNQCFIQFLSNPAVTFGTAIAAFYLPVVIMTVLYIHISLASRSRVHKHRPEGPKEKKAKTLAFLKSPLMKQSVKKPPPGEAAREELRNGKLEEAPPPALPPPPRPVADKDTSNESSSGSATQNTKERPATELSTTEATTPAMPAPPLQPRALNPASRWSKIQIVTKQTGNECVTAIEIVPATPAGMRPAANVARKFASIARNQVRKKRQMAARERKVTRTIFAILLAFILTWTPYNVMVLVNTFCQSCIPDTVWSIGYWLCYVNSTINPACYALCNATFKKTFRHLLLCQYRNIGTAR
Alpha-2C adrenergic receptor (Homo sapiens), sequence (P18825 whole entry, looked up): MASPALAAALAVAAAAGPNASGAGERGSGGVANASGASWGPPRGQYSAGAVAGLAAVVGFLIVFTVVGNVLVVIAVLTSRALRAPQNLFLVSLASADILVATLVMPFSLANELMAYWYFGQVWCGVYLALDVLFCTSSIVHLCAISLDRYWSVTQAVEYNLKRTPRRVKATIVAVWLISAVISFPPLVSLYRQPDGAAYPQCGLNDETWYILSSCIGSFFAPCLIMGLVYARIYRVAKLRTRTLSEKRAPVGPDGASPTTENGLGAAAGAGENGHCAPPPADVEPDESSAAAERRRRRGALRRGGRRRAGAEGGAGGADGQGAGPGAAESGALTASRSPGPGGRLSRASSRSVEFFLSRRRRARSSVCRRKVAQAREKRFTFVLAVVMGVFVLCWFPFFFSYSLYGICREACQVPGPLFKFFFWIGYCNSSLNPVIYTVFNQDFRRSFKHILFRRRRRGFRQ
Voltage-gated potassium channel subunit beta-2 (Rattus norvegicus), sequence (P62483 whole entry, looked up): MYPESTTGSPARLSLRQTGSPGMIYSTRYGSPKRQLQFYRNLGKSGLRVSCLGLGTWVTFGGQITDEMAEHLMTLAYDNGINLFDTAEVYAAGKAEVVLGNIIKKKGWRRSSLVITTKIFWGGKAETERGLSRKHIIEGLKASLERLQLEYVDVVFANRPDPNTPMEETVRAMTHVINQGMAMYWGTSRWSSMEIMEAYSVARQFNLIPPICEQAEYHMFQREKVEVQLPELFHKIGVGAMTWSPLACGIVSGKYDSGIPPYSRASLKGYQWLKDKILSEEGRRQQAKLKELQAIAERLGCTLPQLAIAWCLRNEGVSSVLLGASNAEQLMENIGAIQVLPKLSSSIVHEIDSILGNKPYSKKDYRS

On to `CC(=O)O[C@]1(C(C)=O)CC[C@H]2[C@@H]3C=C(Cl)C4=CC(=O)CC[C@]4(C)[C@H]3CC[C@@]21C`, for which the inhibition of aggregation in [1] is -13.1% (inactive). In addition, the values for the nuclei count in assay [1] and in [2] were 100% and 126%, respectively. In addition, the inhibition is -108% (inactive) in assay [2]; 5.79% (inactive) in [4]; 8.01% (inactive) in assay [8]; -5.93% (inactive) in assay [9]; 38.2% (inactive) in assay [10]. In addition, the z-score was -0.773 in [3] (setting [13]), -0.174 in assay [3] (setting [14]) and -0.613 in assay [3] (setting [15]). The fluorescence slope in assay [5] is -0.438 (inactive). In addition, the NADPH fluorescence slope in assay [6] is -6.7e-05 (inactive). For the same molecule, the slope in assay [7] is 0.00452 (inactive).
For `CCOc1ccc2nc(S(N)(=O)=O)sc2c1`, in assay [1], the inhibition of aggregation is -4.8% (inactive). Also, the nuclei count in assay [1] came out at 112%; in assay [2] it was 127%. Besides, the inhibition in assay [2] was -20.9% (inactive); in assay [4] it was 21.2% (inactive); in assay [8], 31% (inactive); in [9], 3.12% (inactive); in assay [10], -17% (inactive). The z-score in assay [3] (setting [13]) was 1.44; in assay [3] (setting [14]), 0.726; in [3] (setting [15]), -0.916. The fluorescence slope in assay [5] is -0.485 (inactive). For the same molecule, the NADPH fluorescence slope in [6] is -5.5e-05 (inactive). The slope in assay [7] is 0.00518 (inactive). The molecule was classed as inactive in [11].
On to `CC1(C)O[C@@H]2C[C@H]3[C@@H]4C[C@H](F)C5=CC(=O)C=C[C@]5(C)[C@@]4(F)[C@@H](O)C[C@]3(C)[C@]2(C(=O)CO)O1`, for which the inhibition of aggregation in assay [1] was -15.7% (inactive). Moreover, the nuclei count in assay [1] is 58%; in assay [2], 102%. In addition, the inhibition in assay [2] was -6.4% (inactive); in [4], 27.1% (inactive); in assay [8], -10.3% (inactive); in assay [9], 5.68% (inactive); in assay [10] it was 56.9% (active). The z-score in assay [3] (setting [13]) was 1.28; in [3] (setting [14]), -0.179; in [3] (setting [15]), -0.732. Further, in assay [5], the fluorescence slope is -0.489 (inactive). For the same molecule, the NADPH fluorescence slope in assay [6] was 1.8e-05 (inactive). In assay [7], the slope was 0.00523 (inactive). For the same molecule, the molecule was classed as inactive in assay [11].
In the case of `COC(=O)c1ccc(N2C(=O)CC(N3CCN(C(=O)c4ccco4)CC3)C2=O)cc1` (centres undefined), the fluorescence slope in assay [12] was 0.00534 (inactive).
Turning to `CCOC(=O)c1cc2c(=O)n3cccc(C)c3nc2n(CCc2ccccc2)c1=N`, the fluorescence slope in assay [12] was 0.00314 (inactive).
With `COc1ccc(CSc2nnc(C)n2N)cc1Br`, the inhibition in assay [2] is -82.3% (inactive); in assay [4] it was 13.2% (inactive); in assay [8], 5.58% (inactive). This molecule also displayed a nuclei count in assay [2] of 182%. In addition, the z-score was 1.41 in assay [3] (setting [13]), -2.02 in assay [3] (setting [14]) and 0.078 in assay [3] (setting [15]). For the same molecule, the results for the fluorescence slope in assay [5] and in assay [12] were -0.395 (inactive) and 0.00742 (inactive), respectively. Moreover, the NADPH fluorescence slope in [6] was -5.4e-05 (inactive). In assay [11], the call was inactive.
Turning to `CC1(C)CC(=O)C(C2=NC(C)(C)Cc3ccccc32)=C(O)C1`, the inhibition in assay [2] was -46.3% (inactive); in [4] it was 15.1% (inactive); in assay [8] it was -9.43% (inactive). In addition, the nuclei count in [2] amounted to 99.8%. Further, the figures for the z-score in assay [3] (setting [13]), in assay [3] (setting [14]) and in [3] (setting [15]) were -0.0371, 0.246 and -0.668, respectively. In addition, the fluorescence slope was -0.435 (inactive) in assay [5] and 0.00539 (inactive) in [12]. Also, the NADPH fluorescence slope in assay [6] is 3.9e-06 (inactive). In addition, the outcome in [11] was inactive.
Consider `CC1(C)CC(=O)C=C(N=CC2=C(O)CC(C)(C)CC2=O)C1`, for which the inhibition in assay [2] is -39.1% (inactive); in assay [4], 9.39% (inactive); in assay [8], 8.63% (inactive). This molecule also gave a nuclei count in assay [2] of 174%. For the same molecule, the z-score is -0.899 in [3] (setting [13]), 1.02 in assay [3] (setting [14]) and 0.848 in assay [3] (setting [15]). For the same molecule, the fluorescence slope in assay [5] is -0.363 (inactive); in assay [12] it was 0.00557 (inactive). Further, in [6], the NADPH fluorescence slope is -4.6e-05 (inactive). In addition, the call in assay [11] was inactive.
